Assay outcomes: PubChem BioAssay, National Center for Advancing Translational Sciences (NCATS)
S2 tox: cell viability loss in ATXN counter-screen; S2 cells (HEK-293 line with an ATXN2-luciferase reporter) viability, CellTiter-Fluor protease fluorescence, 24 h; Potency, µM (doses to about 56.7 µM), most hits filed as cytotoxic; actives 0.49% (n = 400,000); AID 651635; further: potency means the concentration at half of the fitted maximal effect; nearly all actives have a fitted effect of over 40% in size
TGFb SMAD3 inh: TGF-b pathway inhibition; HepG2 CAGA-GFP TGF-b/SMAD3 reporter, GFP fluorescence, 18 h; TGF-beta stimulated, 500 pg/mL final; Potency, µM (doses to about 46.1 µM), for the others: at the top dose activity, negative = inhibition, most hits filed as inhibitors; actives 1.2% (n = 410,000); AID 588855; further: potency means the concentration at half of the fitted maximal effect; on the % scale 0 is the no-effect control and ±100 the full control effect; nearly all actives have a fitted effect of over 65% in size
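Inhibition was scored as loss of TGF-beta-induced (500 pg/mL final, 18 hours, 37 degrees C) GFP in HEPG2 cells carrying a CAGA-GFP reporter, in DMEM with 1% FBS. Well GFP was summed per cell; Activity was normalised to unstimulated and stimulated DMSO wells, then concentration-response fitting.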
ATXN2 expr inh: inhibitors of ATXN2 expression. Potency, µM (titrated, usually from 57 µM), inactives show at the highest dose activity change, negative = inhibition, actives largely listed as inhibitors. actives 0.72% (n = 360,000). HEK-293 ATXN2-luciferase reporter, luminescence, 24 h. AID 1745845; further: potency means the concentration at half of the fitted maximal effect; on the % scale 0 is the no-effect control and ±100 the full control effect; nearly all actives have a fitted effect of over 55% in size
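ATXN2-luciferase reporter cells (luciferase flanked by upstream and downstream ATXN2 gene portions) were treated 24 h at 37 °C with compounds at up to 57 uM. SteadyGlo luminescence gave expression; GF-AFC fluorescence gave viability.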
Giardia killer: kills Giardia lamblia. activity change, % at 7.66 µM, hits read low. actives 0.15% (n = 340,000). Giardia lamblia trophozoite viability; in the data active means activity change below about -80%; inconclusive means between about -30% and that limit;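 further: parasites exposed to compound for two days anaerobically before the ATP read; on the % scale 0 is the no-effect control and ±100 the full control effect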
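Giardia lamblia trophozoites (100 cells/well) were incubated with compounds for 48 h at 37 deg C under anaerobic conditions. Viability was read as ATP content by one-step luminescence after 15-30 min at room temperature.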
uPA generation: cell surface uPA generation inhibition | cell surface uPA generation assay, qHTS | Potency, µM (highest dose often 38.3 µM), without a hit: top-dose activity change, negative = inhibition, most hits filed as inhibitors | actives 0.31% (n = 330,000) | AID 540303; active means well fitted inhibition curve with a large enough effect; inconclusive means small, poorly fitted or top-dose-only effect; inactive means no such curve, though single readings can be large or run the other way; tested in mouse RAW 264.7 cells; further: potency means the concentration at half of the fitted maximal effect; on the % scale 0 is the no-effect control and ±100 the full control effect; nearly all actives have a fitted effect of over 55% in size
HepG2 tox: kills HepG2 cells in TGF-b inhibitor counter-screen. HepG2 CAGA-GFP viability, ATP luminescence, 18 h. Potency, µM (titrated, usually from 46.1 µM), for inactives: top-dose activity change, negative = cytotoxicity, most hits filed as cytotoxic. actives 0.76% (n = 410,000); further: potency means the concentration at half of the fitted maximal effect
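HepG2 CAGA-GFP cells (1000/well, DMEM with 1% FBS) received compound, then TGF-beta at 500 pg/mL final, and were incubated 18 hours at 37 degrees C. Viability was read by CellTiter-Glo luminescence. Media-only wells were set as complete cell-killing and DMSO as no toxicity.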
* marks the source's active call; other numbers are inactive results; ! = not confirmed by another sample; [ ] = dose if it differs, or a comment. Sampled rows, rich in hits. Any-hit rate of the full collection: about 2.6%. Unless noted, the call rests on the fitted dose curve; in most records, active means well fitted curve in the direction sought with a large enough effect; inconclusive means small, poorly fitted or top-dose-only effect, or another doubt; inactive means no such curve, though single readings can be large; an effect the other way counts as inactive or inconclusive.

Results for CN(Cc1ccc(Cl)c(Cl)c1)C(=O)c1cccc(S(=O)(=O)N2CCN(Cc3ccccc3)CC2)c1 ?
S2 tox: inactive; TGFb SMAD3 inh: inconclusive; ATXN2 expr inh: -31%; Giardia killer: 13; uPA generation: inconclusive; HepG2 tox: -19%

How did CCc1ccccc1NC(=O)c1ccc([N+](=O)[O-])s1 do in these assays?
S2 tox: inactive; TGFb SMAD3 inh: 11µM*; ATXN2 expr inh: inconclusive; Giardia killer: inconclusive; uPA generation: -14%; HepG2 tox: 11µM*

How did COc1ccc(-c2nc3cc(F)ccc3cc2CN(C(=O)c2ccc3c(c2)OCO3)C2CC2)cc1 do in these assays?
S2 tox: inactive

How did CC(=O)Nc1sc(N/N=C/c2ccccc2)nc1-c1ccc(C)cc1 do in these assays?
S2 tox: inactive; TGFb SMAD3 inh: -1%; ATXN2 expr inh: 14%; Giardia killer: -13; uPA generation: -5%; HepG2 tox: -10%

How did O=C1NC[C@H](CCCCN2C[C@H](Cc3ccccc3)N(CC3CCCCC3)C(=O)C2=O)N(CC2CCCCC2)C1=O do in these assays?
S2 tox: 14µM*; ATXN2 expr inh: -22%

Results for CCOC(=O)c1[nH]c(C)c(C(=O)Nc2ccc(C)cc2C)c1C ?
S2 tox: inactive; TGFb SMAD3 inh: -4%; ATXN2 expr inh: 4%; Giardia killer: -28; uPA generation: 2.5µM*; HepG2 tox: -5%

How did S=C(Nc1ccccc1)Nc1nc2ccccc2n1CCOc1ccc(Cl)cc1 do in these assays?
S2 tox: inactive; TGFb SMAD3 inh: 14µM*; ATXN2 expr inh: inconclusive; Giardia killer: 13; uPA generation: -11%; HepG2 tox: -58%

How did Cc1cccc(CNC(=O)c2cnn(-c3ncc(C)c(-c4ccc(F)cc4)n3)c2C)n1 do in these assays?
S2 tox: inactive

What do the screens show for `NC(=O)[C@@H]1CCCN1C(=O)CCN1Cc2ccccc2OC(c2ccccc2F)C1` (stereo partly drawn)?
S2 tox: inactive

How did Cc1cc(N2CCCC2)c(F)cc1/C=C\[N+](=O)[O-] do in these assays?
TGFb SMAD3 inh: 11µM*; ATXN2 expr inh: 1%[11.3 µM]; Giardia killer: -22; uPA generation: -9%; HepG2 tox: -44%

Results for O=S1(=O)c2ccc(Br)cc2N2CC[C@H](C2)N1Cc1ccc(Cl)cc1 ?
S2 tox: inactive; TGFb SMAD3 inh: -17%; ATXN2 expr inh: -13%; Giardia killer: 5; uPA generation: 3.2µM*; HepG2 tox: -11%

How did CCc1ccccc1NC(=O)Nc1ccc2c(c1)N(CC)C(=O)c1ccccc1S2 do in these assays?
TGFb SMAD3 inh: 11µM*; HepG2 tox: -34%

Results for Cc1cccnc1-c1cccc2c1OC(CNC(=O)Cc1c(C)noc1C)C2 (stereo not drawn) ?
S2 tox: inactive

What do the screens show for `O=C(Nc1ccc(Cl)cc1)N1CCCN(Cc2ccc(F)cc2)C1`?
S2 tox: inconclusive; TGFb SMAD3 inh: inconclusive; ATXN2 expr inh: inconclusive; Giardia killer: 4; HepG2 tox: 11µM*

What do the screens show for `CC(=NNC(=O)c1ccncc1)c1ccc(O)cc1O`?
S2 tox: inactive; TGFb SMAD3 inh: -1%; ATXN2 expr inh: 14µM*; Giardia killer: 12; uPA generation: -16%; HepG2 tox: 10%

Results for CNC(=O)CCc1nc(-c2ccc(C(C)(C)C)cc2)no1 ?
S2 tox: inactive; TGFb SMAD3 inh: -3%; ATXN2 expr inh: 23%; Giardia killer: -1; uPA generation: 3%; HepG2 tox: 2%

How did COc1ccc(C2=Nn3c([n+](C)c4ccccc43)SC2)cc1 do in these assays?
S2 tox: inconclusive; TGFb SMAD3 inh: inconclusive; Giardia killer: 4; uPA generation: 3.5µM*; HepG2 tox: -6%
